± gives the standard deviation.
Assays:
Details in all cases: modulator concentration 10 µM
[1] = tested on: RAW-Dual (murine macrophage reporter line); assay: NF-kB reporter (SEAP) activity fold change vs agonist alone; higher = enhanced NF-kB activity
Summary of the method: (§1)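 In 384-well plates holding 50 000 RAW-Dual murine macrophage reporter cells per well, compound at 10 μM final was pre-incubated for 1 hour at 37 °C, after which a PRR agonist was added overnight. Supernatant SEAP read with QUANTI-Blue at 620 nm absorbance reported NF-κB, and Lucia luciferase read with QUANTI-Luc luminescence reported IRF. Fold change values come from dividing each reporter signal by the mean of agonist-only control wells on the same plate, averaged over replicate plates with propagated errors.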

[2] = tested on: RAW-Dual (murine macrophage reporter line); assay: IRF reporter (Lucia luciferase) activity fold change vs agonist alone; higher = enhanced IRF activity
Summary of the method: as §1

[3] = tested on: RAW-Dual (murine macrophage reporter line); assay: viability score (confluency relative to resting cells, overnight) (fraction); higher = more viable, active = viable (0.7 or more)
Summary of the method: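 RAW-Dual macrophages in 384-well plates were treated overnight with compound at 10 μM final. IncuCyte imaging recorded confluency, and IncuCyte software built two confluency masks across every imaged well. The viability score expresses confluency relative to resting cells and was judged against a cutoff, which a compound met only if both masks exceeded 70% of resting cells.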

[4] = agonist: CpG ODN 1826 0.5 ug/mL

SMILES | NF-kB reporter [1, 4] | NF-kB reporter ([1]; agonist: LPS 0.1 ug/mL) | NF-kB reporter ([1]; agonist: MPLA […]) | IRF reporter ([2]; agonist: 3'3'-cGAMP 10 ug/mL) | IRF reporter ([2]; agonist: LPS 0.1 ug/mL) | IRF reporter ([2]; agonist: MPLA […]) | viability score [3]
O=C(NCCOc1cccc2cccnc12)c1c(F)cccc1F | 0.911 ± 0.088 | 1.01 ± 0.13 | 0.859 ± 0.049 | 0.961 ± 0.048 | 1.01 ± 0.1 | 1.05 ± 0.31 | 1.01 (active)
O=C(CSC1CCCCC1)Nc1cc(C(F)(F)F)ccc1Cl | 0.516 ± 0.045 | 1.38 ± 0.11 | 1.39 ± 0.063 | 1.45 ± 0.14 | 2.2 ± 0.16 | 1.47 ± 0.43 | 1.01 (active)
CC(=O)Nc1ccc2nc(NC(=O)c3ccco3)sc2c1 | 1.05 ± 0.083 | 1.03 ± 0.09 | 0.95 ± 0.072 | 0.827 ± 0.046 | 1.03 ± 0.069 | 0.744 ± 0.084 | 1 (active)
Cc1ccc(-c2cc(-c3ccccc3)nc(NN=Cc3ccc(O)cc3)n2)cc1 | 0.952 ± 0.12 | 1.3 ± 0.14 | 1.7 ± 0.17 | 0.228 ± 0.026 | 0.942 ± 0.12 | 0.949 ± 0.12 | 0.923 (active)
c1ccc(OCc2nnc(-c3ccccc3)o2)cc1 | 1.15 ± 0.1 | 1.19 ± 0.09 | 1.14 ± 0.037 | 0.87 ± 0.078 | 0.937 ± 0.044 | 0.973 ± 0.076 | 0.999 (active)
N#Cc1nc(-c2ccc(COc3ccccc3)o2)oc1N1CCCCC1 | 1.07 ± 0.06 | 1.24 ± 0.077 | 1.12 ± 0.069 | 1.27 ± 0.071 | 1.53 ± 0.1 | 1.3 ± 0.14 | 0.981 (active)
CN1CCC(=C2c3ccccc3C=Cc3ccccc32)CC1 [Prestw-103] | 0.516 ± 0.038 | 0.833 ± 0.056 | 1.01 ± 0.053 | 0.72 ± 0.067 | 0.905 ± 0.1 | 0.915 ± 0.12 | 0.293 (inactive)
CC12CC3(C)CC(C)(C1)CC(C(=O)NC(C)(C)CO)(C2)C3 | 0.866 ± 0.067 | 0.867 ± 0.097 | 0.879 ± 0.09 | 0.996 ± 0.067 | 1.42 ± 0.096 | 1.52 ± 0.16 | 1 (active)
COc1ccc(C)cc1NC(=O)CN(c1cccc(Br)c1)S(=O)(=O)c1ccccc1 | 0.904 ± 0.077 | 0.97 ± 0.053 | 0.915 ± 0.062 | 0.94 ± 0.023 | 1.11 ± 0.092 | 0.809 ± 0.18 | 1.02 (active)
CC1=C(CC(=O)O)c2cc(F)ccc2/C1=C\c1ccc(S(C)=O)cc1 (stereo not drawn) | 0.984 ± 0.14 | 0.828 ± 0.061 | 1.13 ± 0.098 | 1.09 ± 0.051 | 1.23 ± 0.073 | 1.41 ± 0.13 | 1 (active)
Cc1c(OCC(=O)OC(C)C)ccc2c3c(c(=O)oc12)CCCC3 | 0.794 ± 0.063 | 0.883 ± 0.14 | 1.21 ± 0.12 | 0.949 ± 0.086 | 1.49 ± 0.095 | 1.71 ± 0.24 | 1.01 (active)
CC1CC(=O)C2=C(C1)OC(N)=C(C#N)C2c1ccc(Br)cc1 (stereo not drawn) | 0.847 ± 0.088 | 0.91 ± 0.17 | 1 ± 0.056 | 0.782 ± 0.096 | 0.904 ± 0.04 | 0.731 ± 0.12 | 0.994 (active)
NC(=O)CSc1nc(O)cc(=O)n1-c1ccccc1F | 0.987 ± 0.16 | 1.06 ± 0.088 | 1.09 ± 0.11 | 0.978 ± 0.048 | 1.39 ± 0.26 | 1.23 ± 0.13 | 1.01 (active)
CCOc1ccc(CN2CCN(c3cc(C)nc4c5c(C)cc(C)nc5nn34)CC2)cc1 | 0.944 ± 0.08 | 1.04 ± 0.077 | 1.02 ± 0.022 | 1.05 ± 0.1 | 1 ± 0.14 | 0.96 ± 0.26 | 1 (active)
